± gives the standard deviation. Over roughly 6,600 sequences, “pre-steady-state target cleavage rate” has its median near 0.07; the highest 2% begin near 0.72. The full list was thinned out, with the highest values kept by preference.

The test concerns MIWI (PIWIL1) piRISC loaded with Kctd7 piRNA (30 nt). Description: pre-steady-state target cleavage rate (min^-1); MIWI and MILI are mouse PIWI proteins and EfPiwi is from a freshwater sponge; tags in brackets are library labels; higher = faster piRNA-guided slicing of the target. The note with it: guide: Kctd7 piRNA 5'p-UGUUAAUCUCUCAGAGAAGGUGACAGUGAU; auxiliary factor: 500 nM mouse GTSF1. Here is the method: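 Cleave-'n-Seq: a library of target RNAs (target site embedded in constant flanks, ACAGCATTCCGCGTTAGTGATATCCG... 5' flank; DNA-blocked outside the site) at 0.1 nM was incubated with 1 nM active mouse MILI or MIWI piRISC (synthetic 5'-monophosphorylated piRNA guide) with or without 500 nM mouse GTSF1 at 33 °C for 1 min to 16 h. Uncleaved targets were sequenced and normalised to non-target controls, and the pooled three trials were fitted to a burst-and-steady-state model to give the pre-steady-state cleavage rate (min^-1; k3 is constrained to at most 1e-4). Sequence is the target site only; target names encode pairing extent (gX:gY) and contiguous / 1-mismatch / 2-mismatch / bulge geometry. Fits with R² ≤ 0 are excluded.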
For the sequence UAGACUGUCAGCUUCUCUGAGAGAUUAUCA, the “pre-steady-state target cleavage rate” value came to 0.171 ± 0.024.

UACUCUGUCACCUUCUCUGAGAGAUUAACA: the “pre-steady-state target cleavage rate” value was found to be 0.663 ± 0.03.

Consider AUCUACUGUCACCUUCUCUGAGAGAUUAACA, for which the “pre-steady-state target cleavage rate” value turned out to be 0.719 ± 0.041.

With AUCACUGUCACCUUGUCUGAGAGAUUUACA, the “pre-steady-state target cleavage rate” value stood at 0.799 ± 0.14.

For the sequence UUACUGUCACCUUCUCUGAGAGAUUAACA, the “pre-steady-state target cleavage rate” value was 0.743 ± 0.041.

For the sequence UACAGUGUCACCUACUCUGAGAGAUUAACA, the “pre-steady-state target cleavage rate” value came out at 0.585 ± 0.038.

As for UUCUCUGUCACCAUCUCUGAGAGAUUAACA, the “pre-steady-state target cleavage rate” value is 0.514 ± 0.023.

With UAGACUGUCACCUGUCUCUGAGAGAUUAACA, the “pre-steady-state target cleavage rate” value worked out at 0.561 ± 0.036.

Take UAGUGACAGUCCUUCCUCUGAGAGAUUAACA: the “pre-steady-state target cleavage rate” value amounted to 0.27 ± 0.027.

As to UAGUGACACACCAUCUCUGAGAGAUUAACA, the “pre-steady-state target cleavage rate” value came to 0.274 ± 0.027.

As for UACACUGUCACCUUCUGAGAGAGAUUUUGA, the “pre-steady-state target cleavage rate” value was 0.0616 ± 0.019.

For the sequence UUCACCGUCACCUUCUCUGAGAGAUUAACA, the “pre-steady-state target cleavage rate” value is 0.698 ± 0.03.

UUCACUGUCAACUUCUCUGAGAGAUUAACA: the “pre-steady-state target cleavage rate” value was 0.668 ± 0.028.

For UACACGGUCACCUUCUCUGAGAGAUUAACA, the “pre-steady-state target cleavage rate” value stood at 0.593 ± 0.027.

Consider UAGCCUGUCACCUUCUCUGAGAGAUUAACA, for which the “pre-steady-state target cleavage rate” value is 0.752 ± 0.056.

With UAGACUAUCACCUUCUCUGAGAGAUUAACA, the “pre-steady-state target cleavage rate” value was found to be 0.56 ± 0.026.

UACACUGCCACCUUCUCUGAGAGAUUAACA: the “pre-steady-state target cleavage rate” value was 0.613 ± 0.035.

Consider UAGUCUGUCACCUUCUCUGAGACAUAAACA, for which the “pre-steady-state target cleavage rate” value is 0.0237 ± 0.0074.

On to UUCACAGUCACCUUCUCUGAGAGAUUAACA, for which the “pre-steady-state target cleavage rate” value turned out to be 0.656 ± 0.027.

UAGUCUGUCACCUUCUCUGACAGAUUUACA: the “pre-steady-state target cleavage rate” value worked out at 0.0113 ± 0.0036.

In the case of UACACUGUCACCUUCUCUGAGACUUUAUGA, the “pre-steady-state target cleavage rate” value was 0.00869 ± 0.0047.

Take UAUACUGUCACCUUCUCUGAGAGAUUAACA: the “pre-steady-state target cleavage rate” value worked out at 0.767 ± 0.047.

On to AUCACUGUCACUUCUCUGAGAGAUUAACA, for which the “pre-steady-state target cleavage rate” value came to 0.628 ± 0.044.

In the case of UAGACUGUGCACCUUCUCUGAGAGAUUAACA, the “pre-steady-state target cleavage rate” value stood at 0.651 ± 0.048.

For UACACUGUUACCUUCUCUGAGAGAUUAACA, the “pre-steady-state target cleavage rate” value came out at 0.441 ± 0.024.

Turning to UUCCCUGUCACCUUCUCUGAGAGAUUAACA, the “pre-steady-state target cleavage rate” value was 0.502 ± 0.037.

On to UACACUGUCACCUUCUCUGAGAGAUUACCA, for which the “pre-steady-state target cleavage rate” value was found to be 0.152 ± 0.024.

As for UAGUGUGUCACCUUCUCUGAGACAUUUACA, the “pre-steady-state target cleavage rate” value turned out to be 0.028 ± 0.0097.

With AUCUCUGUCACCUUCUCUGAGAGAUUAACA, the “pre-steady-state target cleavage rate” value was 0.713 ± 0.032.

As for UAGUGACUCACCUUCUCUGAGUGAUAAACA, the “pre-steady-state target cleavage rate” value was found to be 0.0392 ± 0.007.

Take “UAGUCUGUCACCUUCUCUGAGAGAUUAACA [g2:g26:cont:t1A]”: the “pre-steady-state target cleavage rate” value was found to be 0.631 ± 0.026.

Turning to UUCACUGCUCACCUUCUCUGAGAGAUUAACA, the “pre-steady-state target cleavage rate” value turned out to be 0.669 ± 0.044.

On to AUCUCUGUCACCUACUCUGAGAGAUUAACA, for which the “pre-steady-state target cleavage rate” value is 0.627 ± 0.042.

Consider AUCACCUGUCACCUUCUCUGAGAGAUUAACA, for which the “pre-steady-state target cleavage rate” value was 0.742 ± 0.05.

As for AACACUGUCACGUUCUCUGAGAGAUUAACA, the “pre-steady-state target cleavage rate” value came out at 0.71 ± 0.035.

As for UAGUGACAGUCCUUCUCUGAGACAUUAACA, the “pre-steady-state target cleavage rate” value worked out at 0.0121 ± 0.0033.

As for UAGUCUGUCACCUUCGCUGAGAGAUUAACA, the “pre-steady-state target cleavage rate” value is 0.416 ± 0.035.

Take UUCACUGUCUCCUUCUCUGAGAGAUUAACA: the “pre-steady-state target cleavage rate” value came out at 0.685 ± 0.036.

Regarding UAGUCUCUCACCAUCUCUGAGAGAUUAACA, the “pre-steady-state target cleavage rate” value came out at 0.0365 ± 0.0075.

UAGUCUGUCACCUUGUCUGAGAGAUUUUGA: the “pre-steady-state target cleavage rate” value is 0.197 ± 0.06.

Turning to UAGUGACUGCACCUUCUCUGAGAGAUUAACA, the “pre-steady-state target cleavage rate” value was determined as 0.77 ± 0.05.

Take AUGUCUGUCACCUUCUCUGAGAGAUUAACA: the “pre-steady-state target cleavage rate” value was determined as 0.604 ± 0.024.

With UUCACUGUCAUCUUCUCUGAGAGAUUAACA, the “pre-steady-state target cleavage rate” value was 0.596 ± 0.027.

In the case of UAGACUGUCACCUUGUCUGAGAGAUUAUCA, the “pre-steady-state target cleavage rate” value was 0.643 ± 0.1.

Consider UACUCUGUCACCUUCUCUGAGAGAUUUUGA, for which the “pre-steady-state target cleavage rate” value worked out at 0.0843 ± 0.017.

For the sequence “UAGACUGUCACCUUCUCUGAGAGAUUAACA [g2:g27:cont:t1A]”, the “pre-steady-state target cleavage rate” value is 0.805 ± 0.05.

In the case of “UACACUGUCACCUUCUCUGAGAGAUUAACU [g2:g28:cont:t1U]”, the “pre-steady-state target cleavage rate” value is 0.494 ± 0.059.

As for UAGUGACAGACCUUCACUGAGAGUUUAACA, the “pre-steady-state target cleavage rate” value was 0.0305 ± 0.011.

As to UACACUCUCACCAUCUCUGAGAGAUUAACA, the “pre-steady-state target cleavage rate” value is 0.406 ± 0.028.

For UACACUGUCACCAUUCUCUGAGAGAUUAACA, the “pre-steady-state target cleavage rate” value came to 0.674 ± 0.035.

As for UAGUGACUCACGUUCUCUGAGAGUUUAACA, the “pre-steady-state target cleavage rate” value turned out to be 0.0255 ± 0.006.

For AUCUCUGUCACCUUGUCUGAGAGAUUAACA, the “pre-steady-state target cleavage rate” value amounted to 0.394 ± 0.06.

Consider AUCUGAGUCACCUUCUCUGAGAGAUUAACA, for which the “pre-steady-state target cleavage rate” value was found to be 0.652 ± 0.053.

For the sequence UUCAGUGUCAGCUUCUCUGAGAGAUUAACA, the “pre-steady-state target cleavage rate” value was 0.609 ± 0.032.

As to UACACUGUGACCUUCUCUGAGAGAUUAACA, the “pre-steady-state target cleavage rate” value was found to be 0.464 ± 0.037.

As to AUCACUCGUCACCUUCUCUGAGAGAUUAACA, the “pre-steady-state target cleavage rate” value came to 0.747 ± 0.043.

On to UUCACUGUCACCUUCUCUGAGAGAAAUACA, for which the “pre-steady-state target cleavage rate” value is 0.179 ± 0.038.

Consider AACACUGUCACCUUCUCUGAGAGAUAUUGA, for which the “pre-steady-state target cleavage rate” value came out at 0.0742 ± 0.021.

UAGACUGUCACCUUCUCUGAGAGGAUUAACA: the “pre-steady-state target cleavage rate” value was determined as 0.369 ± 0.036.

Consider UAGUGACAGACCCUUCUCUGAGAGAUUAACA, for which the “pre-steady-state target cleavage rate” value was 0.0893 ± 0.016.

As to UAGUCUGUCACCUUCUCUGAGAGUUUAACA, the “pre-steady-state target cleavage rate” value was 0.365 ± 0.053.

For UAGUGUGUCUCCUUCUCUGACAGAUUAACA, the “pre-steady-state target cleavage rate” value was 0.386 ± 0.03.

Consider GUCACUGUCACCUUCUCUGAGAGAUUAACA, for which the “pre-steady-state target cleavage rate” value stood at 0.763 ± 0.04.

For AUCACUGUCACCAUCUCUGAGAGAUUAACA, the “pre-steady-state target cleavage rate” value amounted to 0.795 ± 0.048.

On to UUCACUGUCACCUUCUCUGAAGAGAUUAACA, for which the “pre-steady-state target cleavage rate” value turned out to be 0.019 ± 0.0081.

In the case of AUCACUGUCACCUUCACUGAGUGAUUAACA, the “pre-steady-state target cleavage rate” value was found to be 0.0332 ± 0.007.

Turning to AUCACUGUCACCUUGUCUGAGAGAUUUUGA, the “pre-steady-state target cleavage rate” value came out at 1.4 ± 0.36.

Take AUCACUGUCACGUUCUCUCAGAGAUUAACA: the “pre-steady-state target cleavage rate” value turned out to be 0.0868 ± 0.0082.

Consider UACACUGUCACCUUCUCUGAGAGUUUAUCA, for which the “pre-steady-state target cleavage rate” value was determined as 0.137 ± 0.041.

Consider AUCACUGUCACCUUCACUGAGAGAUUUACA, for which the “pre-steady-state target cleavage rate” value was found to be 0.511 ± 0.082.

Regarding AUCACUGACACCUUCUCUGAGAGUUUAACA, the “pre-steady-state target cleavage rate” value worked out at 0.644 ± 0.16.

For UUCACUGUCAACCUUCUCUGAGAGAUUAACA, the “pre-steady-state target cleavage rate” value stood at 0.271 ± 0.019.

As for UUGACUGUCUCCUUCUCUGAGAGAUUAACA, the “pre-steady-state target cleavage rate” value is 0.746 ± 0.04.

In the case of AUGACUGUCUCCUUCUCUGAGAGAUUAACA, the “pre-steady-state target cleavage rate” value stood at 0.623 ± 0.037.

Regarding UAGUCUGUCACCAUUCUCUGAGAGAUUAACA, the “pre-steady-state target cleavage rate” value stood at 0.601 ± 0.03.

For UAGACUGUCUGGUUCUCUGAGAGAUUAUGA, the “pre-steady-state target cleavage rate” value was less than 0.0001.

Turning to UACACUGUCACCUCCUCUGAGAGAUUAACA, the “pre-steady-state target cleavage rate” value was determined as 0.731 ± 0.026.

In the case of UAGACAGUCACCUUCUCUGAGAGAUUAACA, the “pre-steady-state target cleavage rate” value was determined as 0.656 ± 0.033.

As to UACACUGUCCACCUUCUCUGAGAGAUUAACA, the “pre-steady-state target cleavage rate” value was found to be 0.496 ± 0.038.

As to UUCAGACUCACCUUCUCUGAGAGAUUAACA, the “pre-steady-state target cleavage rate” value is 0.472 ± 0.035.

AUCACUGUCACGUUCUCUGAGAGAUUAACA: the “pre-steady-state target cleavage rate” value turned out to be 0.821 ± 0.043.

For the sequence UAGUCUGUCACUUUCUCUGAGAGAUUAACA, the “pre-steady-state target cleavage rate” value was determined as 0.642 ± 0.023.

UACACUGUCACCUUCACUGAGAGAUUUUGA: the “pre-steady-state target cleavage rate” value amounted to 0.302 ± 0.099.

For the sequence UAGACUGUCACCUUCUCUGUGAGAUUUUGA, the “pre-steady-state target cleavage rate” value worked out at 0.0048 ± 0.0033.

As for UAGUGACACACCUUCUCUGAGUGAAUAACA, the “pre-steady-state target cleavage rate” value amounted to 0.00377 ± 0.0036.

For the sequence UACACUGACACCUUCUCUGAGAGUUUAACA, the “pre-steady-state target cleavage rate” value was 0.904 ± 0.3.

On to UAGUGACAGACCUUCUCUGAGAUAUUAACA, for which the “pre-steady-state target cleavage rate” value stood at 0.0437 ± 0.011.

Regarding AUCAACUGUCACCUUCUCUGAGAGAUUAACA, the “pre-steady-state target cleavage rate” value came out at 0.737 ± 0.049.

Take UACACUGUCACCUUCACUGAGACAUUAACA: the “pre-steady-state target cleavage rate” value came out at 0.19 ± 0.025.

For UAGUGACUCACCUUCUCUGAUAGAUUAACA, the “pre-steady-state target cleavage rate” value came to 0.778 ± 0.035.

Take UAGACUGUCACCAUCUCUGAGAGAUUAAGA: the “pre-steady-state target cleavage rate” value was determined as 0.112 ± 0.018.
